# PubChem BioAssay (NCATS)
# Records with an inconclusive call do not appear. Where a call stands in place of a potency, no number is given. The source made the active and inactive calls. The call rests on the fitted dose curve; in most records, active means well fitted inhibition curve with a large enough effect; inconclusive means small, poorly fitted or top-dose-only effect; inactive means no such curve, though single readings can be large or run the other way.
# Tested on: Zika virus NS2B-NS3 protease (linked construct)
# Assay: Primary screen NINDS Rhodamine qHTS for Zika virus inhibitors (AID 1347160); further: nearly all actives have a fitted effect of over 55% in size
# Conditions: purified NS2B-NS3 protease, Rhodamine110 substrate fluorescence; series mostly up to 33.1 µM
# Method in brief: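 Percent inhibition, normalized to uninhibited and enzyme-free controls, is fitted to a 4-parameter Hill equation. Fluorescence change comes from a 15-min cleavage of 1.5 microM bis-peptide Rhodamine110 substrate by 25 nM linked NS2B-NS3 at room temperature.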
row,SMILES,Potency
1,CN1CCc2cc(Cl)c(O)cc2[C@@H](c2cccc3c2OCC3)C1,inactive
2,C[C@@H]1CC2OC(=O)C3=C2C(CCC3O)[C@@]12C[C@@H](c1ccoc1)OC2=O (some centres undefined),inactive
3,CC(O)C(O)/C=C/C=C/C(=O)O[C@@H]1C=C(C(=O)O)[C@](O)(CO)[C@@]2(C)CCCC(C)(C)[C@H]12 (some centres undefined),inactive
4,COC(=O)Cn1nc(-c2cccc(OC)c2)c2ccccc21,inactive
5,CC(=O)OCC1=C[C@@H]2OC(=O)C3=CO[C@@H](O[C@@H]4O[C@H](CO)[C@@H](O)[C@H](O)[C@H]4O)[C@H]1[C@@H]32,inactive
6,C=C1CCC2(OC1)OC1CC3C4CC=C5CC(O)CC(O[C@@H]6OC[C@H](OC(=O)C(O)C(C)CC)[C@H](O)[C@H]6O[C@@H]6O[C@@H](C)[C@H](O)[C@@H](O)[C@H]6O)C5(C)C4CCC3(C)C1C2C (some centres undefined),inactive
7,COc1c2ccoc2nc2c(OC)c(O[C@@H]3O[C@@H](C)[C@H](O)[C@@H](O[C@@H]4O[C@H](CO)[C@@H](O)[C@H](O)[C@H]4O)[C@H]3OC(C)=O)ccc12,inactive
8,CC(C)C(NC(=O)c1ccc(O)cc1)C(=O)N1CCCC1C(=O)Nc1c(O)cccc1C(=O)O (centres undefined),inactive
9,CC1OC(O[C@@H]2[C@@H](O)[C@H](OC(=O)[C@]34CCC(C)(C)C[C@H]3C3=CCC5[C@@]6(C)CC[C@H](O[C@@H]7O[C@H](C(=O)O)[C@@H](O)[C@H](O[C@@H]8OC[C@@H](O)[C@H](O)[C@H]8O)[C@H]7O[C@@H]7O[C@H](CO)[C@H](O)[C@H](O)[C@H]7O)[C@@](C)(C=O)C6CC[C@@]5(C)[C@]3(C)C[C@H]4O)O[C@H](C)[C@@H]2OC2OC(C)C(OC3OCC(O)C(O)C3O)C(O)C2O)C(O)C(O)C1O (some centres undefined),inactive
